Our source for the outcome and AC50 values is PubChem BioAssay (EPA / NIEHS).

Molecules are shown by their SMILES. Records with an inconclusive call do not appear. Activity calls are given as the source filed them. The calls were made as follows, unless noted: active = hit-call score of the fitted dose curve at least 0.9, where 1 is the maximum; inconclusive = response in the unintended direction; inactive = score below 0.9.

Assay [1] in a line: Tanguay_ZF_120hpf_SOMI_legacy: (Legacy) Oregon State University Tanguay Lab 120 Hour Post-fertilization zebrafish Assay for Somite Malformation (AID 2283647). In short, it runs like this:
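Somitogenesis defects are recorded as binary calls in whole larvae at 120 hpf after continuous static chemical exposure starting at 6 hpf in dechorionated 5D embryos. DMSO serves as negative control and baseline.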

Assay [2] can be described thus: Tanguay_ZF_120hpf_PFIN_legacy: (Legacy) Oregon State University Tanguay Lab 120 Hour Post-fertilization zebrafish Assay for Pectoral Fin Malformation (AID 2283648).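 Also: each larva judged yes or no for fin defect by brightfield with dead larvae skipped.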 In short, it runs like this: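 Pectoral fin malformation was recorded as a binary endpoint at 120 hpf in wild-type Tropical 5D larvae, which had been dechorionated and exposed statically from 6 hpf at 28C in 0.64% DMSO. Dead embryos were excluded.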

Assay [3] is described as follows: Tanguay_ZF_120hpf_CFIN_legacy: (Legacy) Oregon State University Tanguay Lab 120 Hour Post-fertilization zebrafish Assay for Caudal Fin Malformation (AID 2283649). In short, it runs like this:
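Single dechorionated 5D wild-type embryos are dosed at 6 hpf (final DMSO 0.64%) and held statically at 28C. Caudal fin malformation is recorded as present or absent at 120 hpf under brightfield, excluding dead embryos.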

A short description of assay [4]: Tanguay_ZF_120hpf_PIG_legacy: (Legacy) Oregon State University Tanguay Lab 120 Hour Post-fertilization zebrafish Assay for Pigmentation Malformation (AID 2283650). In short, it runs like this: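 Pigment malformation recorded as a binary call at 120 hpf in zebrafish (Tropical 5D) exposed singly from 6 hpf after pronase dechorionation. Static, sealed, 28C exposure, 0.64% DMSO; mortality excludes scoring; positive-direction fit against DMSO.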

Assay [5] is described as follows: Tanguay_ZF_120hpf_CIRC_legacy: (Legacy) Oregon State University Tanguay Lab 120 Hour Post-fertilization zebrafish Assay for Circulatory Malformation (AID 2283651). In short, it runs like this: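 Static exposure, 6–120 hpf, 28C, sealed and dark; one dechorionated 5D embryo/well; DMSO 0.64% v/v final. Binary circulation endpoint by brightfield; dead embryos not scored.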

Assay [6] is described as follows: Tanguay_ZF_120hpf_TRUN_legacy: (Legacy) Oregon State University Tanguay Lab 120 Hour Post-fertilization zebrafish Assay for Truncated Body (AID 2283655). An outline of the steps: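 Single dechorionated zebrafish embryos received test chemical from 6 hpf in 0.64% DMSO, kept at 28C. At 120 hpf, brightfield inspection noted any truncated body.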
In assay [7] the test system is Thyroperoxidase (TPO), gene 54314. Briefly: CCTE_Simmons_AUR_rTPO: CCTE's Amplex UltraRed Assay for Thyroperoxidase (TPO) Inhibition, Simmons Lab (AID 2283662).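 As to AC50: potency for loss of signal meaning inhibition of peroxidase activity.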 An outline of the steps:
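Rat thyroid microsomes (5 ug protein) were incubated with test compound (8 concentrations, 5 nM–87.5 uM final, 0.5% DMSO), 25 uM Amplex UltraRed and 300 uM H2O2 in 200 mM phosphate buffer for 30 min at 37C in the dark; fluorescence read at 544/590 nm.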

The nature of assay [8]: CCTE_Simmons_CellTiterGLO_HEK293T: Viability Assessment in CCTE's Assays for Thyroperoxidase (TPO) Inhibition, Simmons Lab (AID 2283665).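 As to AC50: cells exposed to compound for 24 h before readout; actives reduce ATP signal below DMSO vehicle meaning cytotoxicity.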 An outline of the steps:
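Luminescent ATP readout (CellTiter-Glo, 20 min at room temperature) after 24 hr exposure of HEK293T cells to 5 nM–87.5 uM final compound; signal loss relative to DMSO vehicle indicated cytotoxicity; dichlone titrated as positive control.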
On the technique in general: ATP-based viability assays read luminescence as a measure of living cells.

A short description of assay [9]: Tanguay_ZF_120hpf_NC_legacy: (Legacy) Oregon State University Tanguay Lab 120 Hour Post-fertilization zebrafish Assay for Notochord and Tail Malformation (AID 2283656). In short, it runs like this: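 Binary notochord-distortion calls, made by brightfield inspection, form the read-out; activity is fitted in the positive direction against DMSO. Exposure ran statically from 6 to 120 hpf at 28C with 0.64% DMSO.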

Assay [10] can be described thus: Tanguay_ZF_120hpf_TR_legacy: (Legacy) Oregon State University Tanguay Lab 120 Hour Post-fertilization zebrafish Assay for Touch Response (AID 2283667). An outline of the steps: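 Binary touch-response endpoint in larvae at 120 hpf after static waterborne exposure from embryo stage (28°C, 0.64% DMSO vehicle, 5 uM trimethyltin chloride as positive control); embryos dead at 24 or 120 hpf excluded; fitted as gain versus DMSO.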

Assay [11] in a line: CCTE_Padilla_ZF_144hpf_TERATOSCORE: (Legacy) CCTE's 144 Hour Post-fertilization zebrafish Assay Teratoscore, Padilla Lab (AID 2283679; active = hit-call score of the fitted dose curve at least 0.9, where 1 is the maximum; inactive = score below 0.9;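 as to AC50: zebrafish embryos with chorions exposed by immersion from 6-8 hpf to 5 dpf with daily renewal; teratogenicity score from eye scoring of death hatching and malformations at 144 hpf; higher score means more developmental defects relative to DMSO baseline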). An outline of the steps: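 Larvae scored by eye at 144 hpf for death, hatching and malformations after a day in clean Hanks'. Before that, daily-renewed exposure at 80 uM (0.4% DMSO, 26C) from roughly 6-8 hpf through 5 dpf, 4 embryos per chemical.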

The nature of assay [12]: STM_H9_CystineISnorm_perc: Stemina devTOX quickPredict H9 human embryonic stem cell (hESC)-based Assay for Cystine (CYSS) Metabolite Biomarker, Normalized (AID 2283713; active = hit-call score of the fitted dose curve at least 0.9, where 1 is the maximum; inactive = score below 0.9). An outline of the steps:
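UPLC-HRMS read-out: endogenous cystine peak area in spent medium, normalized to isotope-labeled internal standard and to median of 0.1% DMSO controls. Pluripotent H9 cells, 72h exposure, daily medium/compound replenishment; medium from last 24h sampled.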

Assay [13] is described as follows: Tanguay_ZF_120hpf_SWIM_legacy: (Legacy) Oregon State University Tanguay Lab 120 Hour Post-fertilization zebrafish Assay for Swim Bladder Malformation (AID 2283654).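 Also: swim bladder malformation in each larva scored yes or no under brightfield.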 In short, it runs like this:
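Scoring is binary for swim bladder defects at 120 hpf, by brightfield inspection of zebrafish larvae. Embryos were exposed singly from 6 hpf after pronase dechorionation, at 28C with 0.64% DMSO; mortality excluded scoring.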

Assay [14] in a line: STM_H9_OrnCyssISnorm_ratio: Stemina devTOX quickPredict H9 human embryonic stem cell (hESC)-based Assay for Ornithine (ORN):Cystine (CYSS) Ratio (AID 2283714). An outline of the steps:
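Ratio of internal-standard-normalized ornithine to cystine, measured by UPLC-HRMS in spent media from the last 24 h. H9 cells kept pluripotent, dosed 72 h with daily media and compound renewal; DMSO 0.1% serves as baseline.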

Read-out in assay [15]: solute carrier (SLC22A6), SLC22A6 (gene 9356)
Briefly: LTEA_HepaRG_SLC22A6: Life Technologies and Expression Analysis (LTEA) Assay for solute carrier (SLC22A6) using HepaRG (AID 2283653; active = hit-call score of the fitted dose curve at least 0.9, where 1 is the maximum; inactive = score below 0.9). As to conditions: mRNA level, 48 h; actives raise or lower the signal. In short, it runs like this:
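Gene-expression endpoint in HepaRG hepatic cells: duplicate 8-point concentration-response, highest 100 uM, 48 h treatment in serum-free medium with 0.5% DMSO. SLC22A6 expression measured by qRT-PCR, normalised to ACTB/GAPDH/POLR2A.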

Read-out in assay [16]: solute carrier (SLC10A1), SLC10A1 (gene 6554)
Briefly: LTEA_HepaRG_SLC10A1: Life Technologies and Expression Analysis (LTEA) Assay for solute carrier (SLC10A1) using HepaRG (AID 2283657; active = hit-call score of the fitted dose curve at least 0.9, where 1 is the maximum; inactive = score below 0.9). As to conditions: mRNA level, 48 h; actives raise or lower the signal. An outline of the steps: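 SLC10A1 transcript measured by TaqMan qRT-PCR, housekeeping-normalised, after 48 h chemical treatment of human HepaRG cells. Eight concentrations (half-log, max 100 uM, 0.5% DMSO vehicle) in duplicate; fitted bidirectionally against DMSO baseline.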

Read-out in assay [17]: matrix metalloproteinase-1 (MMP1), MMP1 (gene 4312)
Briefly: LTEA_HepaRG_MMP1: Life Technologies and Expression Analysis (LTEA) Assay for matrix metalloproteinase-1 (MMP1) using HepaRG (AID 2283658; active = hit-call score of the fitted dose curve at least 0.9, where 1 is the maximum; inactive = score below 0.9). As to conditions: mRNA level, 48 h; actives raise or lower the signal. In short, it runs like this: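 In this screen, human liver HepaRG cultures receive each chemical in duplicate for 48 h (top 100 uM, 0.5% DMSO). MMP1 expression is then quantified by TaqMan qRT-PCR with ACTB/GAPDH/POLR2A normalization.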

Read-out in assay [18]: Cytochrome P450 (CYP24A1_1), CYP24A1 (gene 1591)
Briefly: LTEA_HepaRG_CYP24A1_1: Life Technologies and Expression Analysis (LTEA) Assay for Cytochrome P450 (CYP24A1_1) using HepaRG (AID 2283671; active = hit-call score of the fitted dose curve at least 0.9, where 1 is the maximum; inactive = score below 0.9). As to conditions: mRNA level, 48 h; actives raise or lower the signal. An outline of the steps: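 Differentiated human HepaRG cells were exposed in duplicate for 48 h in serum-free induction medium to eight concentrations (top 100 uM, half-log steps, 0.5% DMSO). CYP24A1 mRNA was quantified by TaqMan qRT-PCR, normalized to ACTB, GAPDH and POLR2A, and fitted bidirectionally versus DMSO.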

On to `C=CCc1ccc(O)c(OC)c1`, for which the compound was called inactive in assay [1], in assay [2], in assay [3], in [4], in assay [5] and in [6]. In addition, the call in assay [8] was inactive. Further, the AC50 in assay [7] is 6.16 µM (active).

With `Cc1cc(NC(=O)C(=O)O)cc(C)c1Oc1ccc(O)c2c1CCC2`, the outcome in [1], in assay [3], in [5], in [6], in assay [9] and in assay [8] was inactive. The compound was called inactive in assay [10] and in assay [12]. Moreover, the AC50 is 0.499 µM (active) in assay [2], 0.00339 µM (active) in [4], 5.07 µM (active) in [7] and 0.657 µM (active) in assay [11].

Turning to `CCCCOC(=O)CCCCCCCCC(=O)OCCCC`, the compound was classed as inactive in [1], in assay [2], in [3], in [4], in assay [13] and in assay [6]. For the same compound, the compound was called inactive in assay [9] and in [10].

With `CCOc1ccc2c(c1)C(C)=CC(C)(C)N2`, the result in assay [1], in assay [2], in assay [3], in assay [4], in assay [5] and in assay [6] was inactive. Further, the result in assay [9], in assay [12] and in [14] was inactive. Besides, the figures for the AC50 in assay [7], in [8] and in [11] were 1.48 µM (active), 48.8 µM (active) and 57.7 µM (active), respectively.

For the compound `CCCc1cc(=O)[nH]c(=S)[nH]1`, the compound was classed as inactive in assay [1], in assay [2], in assay [3], in assay [4], in assay [13] and in [6]. For the same compound, the outcome in assay [9], in assay [8], in assay [12] and in assay [14] was inactive. The AC50 in assay [7] was 0.285 µM (active).

Turning to `Nc1ccc(S(=O)(=O)c2ccc(N)cc2)cc1`, the result in assay [1], in assay [2], in [3], in assay [4], in [5] and in [6] was inactive. The call in [9] and in [8] was inactive. Further, the concentration at half-maximal activity (AC50) in assay [7] is 6.89 µM (active).

As to `Cc1c(C(=O)O)c(O)cc2c1C(=O)c1c(O)c([C@@H]3O[C@H](CO)[C@@H](O)[C@H](O)[C@H]3O)c(O)c(O)c1C2=O`, the outcome in assay [1], in assay [2], in assay [3], in [4], in [13] and in assay [6] was inactive. In addition, the result in [9], in [10], in assay [11], in assay [12] and in assay [14] was inactive. Besides, the AC50 in [7] is 2.65 µM (active); in assay [8] it was 12.6 µM (active).

Regarding `Oc1ccc2ccccc2c1N=Nc1ccccc1`, the compound was classed as inactive in [1], in assay [2], in assay [3], in assay [4], in assay [5] and in assay [15]. For the same compound, the result in assay [6], in [9], in assay [17], in assay [7], in assay [18] and in assay [12] was inactive. Besides, the outcome in assay [14] was inactive. For the same compound, the AC50 in assay [13] was 51.7 µM (active); in assay [16] it was 4.88 µM (active); in assay [8], 17 µM (active); in [10], 25.4 µM (active); in assay [11], 5.21 µM (active).

The AC50 is the midpoint of the concentration-response curve, whichever way the signal moves.
